# SW480 rerep = induces DNA re-replication in SW480 colon adenocarcinoma cells; SW480 DNA re-replication, Hoechst DNA content imaging, 48 h; Potency, µM (doses to about 46.1 µM), inactives show at the highest dose re-replication activation, actives largely listed as activators; 1.8% of 340,000 active; AID 624297; also: % of control where 0% means no effect; nearly all actives have a fitted effect of over 55% in size
#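 Cells (250 per well) received 23 nL compound or DMSO by pin tool and were kept 48 hr at 37 C, 5% CO2. Nuclei were then stained with Hoechst for 40 min and scanned for DNA content.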
# MCF10A rerep = induces DNA re-replication in MCF 10a normal breast cells. MCF 10A DNA re-replication, Hoechst nuclear intensity, 48 h. 2.9% of 350,000 active. Potency, µM (titrated, usually from 46.1 µM), for inactives: at the top dose activity, positive = re-replication, actives largely listed as activators. AID 624296; also: % of control where 0% means no effect; nearly all actives have a fitted effect of over 50% in size
# KB-V1 MDR tox = KB-V1 MDR subline cytotoxicity; Potency, µM (highest dose often 46.1 µM), usual class: cytotoxic; AID 1347076; 3.4% of 400,000 active; KB-V1 MDR cells viability, CellTiter-Glo, 72 h; also: % is scaled to controls: 0 for no effect and ±100 for the full control effect; nearly all actives have a fitted effect of over 60% in size
#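 In this primary screen, KB-V1 cells overexpressing P-gp are incubated with library compounds (lowest to highest concentration) for 72 h at 37 degrees C before a luminescent ATP viability read.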
# KB-3-1 tox = KB-3-1 parental cell cytotoxicity; Potency, µM (titrated, usually from 46.1 µM), usual class: cytotoxic; 1.4% of 400,000 active; KB-3-1 viability, CellTiter-Glo ATP luminescence, 72 h; AID 1347075; also: % is scaled to controls: 0 for no effect and ±100 for the full control effect; nearly all actives have a fitted effect of over 60% in size
#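 Using CellTiter-Glo luminescence, growth of non-resistant KB-3-1 adenocarcinoma cells is assessed 72 h after pin-tool compound addition at 37 °C. Normalized responses across the concentration series yield fitted curves.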
# ELG1 DNA repair = ELG1-dependent DNA repair inhibition | HEK293T ELG1-luciferase reporter, luminescence, 16 h; DNA damage induced by 5-fluorouridine | Potency, µM (series often up to 46.1 µM), for the others: at the top dose activity change, negative = inhibition, usual class: inhibitors | 2.3% of 330,000 active | AID 504467; also: % is scaled to controls: 0 for no effect and ±100 for the full control effect; nearly all actives have a fitted effect of over 55% in size
#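 5-Fluorouridine DNA damage + compound/DMSO, 2,000 cells/well, 16 h, 37 °C/5% CO2. ONE-Glo, 30 min RT, luminescence. Readout = decrease in reporter signal.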
# Starred values were filed as active, the others as inactive; i = inactive; ? = inconclusive; . = no result given. Rows were chosen to be rich in hits. Some 8.1% of all compounds tested hit in one or more screens of this group. Calls follow the shape of the dose curve; as a rule, active = well fitted curve in the direction sought with a large enough effect; inconclusive = small, poorly fitted or top-dose-only effect, or another doubt; inactive = no such curve, though single readings can be large; an effect the other way counts as inactive or inconclusive. Potency is read from the fitted curve at half-maximal effect.
SMILES,SW480 rerep,MCF10A rerep,KB-V1 MDR tox,KB-3-1 tox,ELG1 DNA repair
Cc1cc(C)cc(C(=O)N2CC(=O)Nc3ccccc32)c1,0.73µM*,?,3.3µM*,?,28%
Cc1nn2c(-c3cccc(NC(=O)c4ccco4)c3)nnc2c2ccccc12,5%,?,i,i,?
COc1cccc(CNC(=O)CCn2nc(C)c3c(C)n(-c4ccccc4)nc3c2=O)c1,.,.,i,i,.
C#CCN(C[C@H]1[C@H](OC(=O)NC2CC2)[C@H](OC(=O)NC2CC2)C[C@@H](C(=O)OC)[C@H]1C(=O)OC)S(=O)(=O)c1ccc(C)cc1,.,.,?,i,.
COc1cc(COCC(O)CN2CCN(CCN3C(=O)c4cccc5cccc(c45)C3=O)CC2)cc(OC)c1OC (configuration not stated),?,-39%,i,i,12µM*
CCc1c(C)c2ccccc2[nH]c1=O,.,.,2.3µM*,4.1µM*,.
C(=C\c1nc(N2CCCC2)c2ccccc2n1)/c1ccccc1,?,?,?,23µM*,-6%
O=C(CC(=O)c1cc(Cl)ccc1O)c1ccccc1,?,21µM*,?,?,?
O=C(N/N=C(\Cc1ncc[nH]1)c1ccccc1)c1cccnc1,?,?,?,?,9.2µM*
O=C(CSc1ncccc1-c1nc2ccccc2[nH]1)Nc1ccc2c(c1)OCCO2,-113%,11%,9.2µM*,i,-14%
O=C(CCCN1C(=O)c2cccnc2Oc2ccc(Cl)cc21)NCc1ccccc1F,.,.,i,i,.
CCOC(=O)C1Nc2ccc(C(F)(F)F)cc2C2c3ccccc3CC12 (configuration not stated),3%,?,18µM*,16µM*,.
CCOc1ccccc1-c1cc(C(=O)N/N=C/c2ccc3c(c2)OCO3)c2ccccc2n1,5%,15%,i,?,?
COc1ccc(C(=O)Oc2ccc(C(c3c(C)[nH][nH]c3=O)c3c(C)[nH][nH]c3=O)cc2)cc1,.,.,i,i,.
CCc1nc(Cl)c(C#N)c2c1CCCC2,1%,1%,i,i,13µM*
CCc1nnc(NS(=O)(=O)c2ccc(N/C=C\C(=O)c3ccc4ccccc4c3)cc2)s1,14%,23µM*,i,i,20%
CCCCCCCCCC(=O)NO,-11%,2%,.,.,.
CSc1ccc(CNC(=O)c2ccc3c(c2)N(C)C(=O)C2CCCCN32)cc1 (configuration not stated),.,.,?,i,.
O=C(O)c1cnn2c(C(F)F)cc(C3CC3)nc12,-4%,2%,i,i,0%
CCN(CC)c1cc(C)c2cc(NC(=O)c3cc(OC)cc(OC)c3)ccc2n1,.,.,i,i,.
CCOC(=O)c1cc(-c2ccccc2)sc1NC(=O)C(C)OC(=O)c1cccnc1OCC (configuration not stated),2.9µM*,?,i,i,-4%
O=C1c2ccccc2C(=O)c2c1oc(C(F)(F)F)c2C(=O)c1ccccc1,4.1µM*,4.6µM*,7.3µM*,4.6µM*,?
CC(C)(C)n1cnc2cc(NCc3ccccc3Cl)ccc21,.,.,i,i,.
COc1ccc(-c2cc3nc(C)c(CCC(=O)NCc4ccc(F)cc4)c(C)n3n2)c(OC)c1,-35%,-1%,i,i,26µM*
CCOC(=O)c1ccc(N2C(=O)c3[nH]nc(-c4ccccc4)c3C2c2ccc(CC)cc2)cc1 (configuration not stated),.,.,23µM*,?,.
SMILES,SW480 rerep,MCF10A rerep,KB-V1 MDR tox,KB-3-1 tox,ELG1 DNA repair
Cc1ccc(NC(=O)CC2Nc3ccccc3NC2=O)cc1Cl (configuration not stated),16µM*,2.6µM*,i,?,?
Cn1c(SCC(=O)Nc2ccccc2)nc2ccccc2c1=O,3%,?,?,?,?
O=C(CCC1CCCC1)Nc1ccc(C(=O)NCc2cccnc2)cc1,7%,?,i,i,16µM*
CCOC(=O)c1ccc(N2C(=O)c3n[nH]c(-c4ccco4)c3C2c2ccc(O)c(OCC)c2)cc1 (configuration not stated),.,.,i,i,.
Cc1cccc(C)c1NC(=O)C1(C)CN(S(C)(=O)=O)CC(=O)N1Cc1ccc2c(c1)OCO2 (configuration not stated),.,.,i,i,.
CCN(C(=O)c1cc2c(=O)n3cccc(C)c3nc2n1CCCOC)C1CCCCC1,29µM*,18µM*,?,i,23µM*
c1ccc(Cc2nnc3sc(C4COc5ccccc5O4)nn23)cc1 (configuration not stated),-3%,9%,15µM*,i,-9%
CCOC(=O)/C=C/c1ccc2c(c1)S(=O)(=O)N(C1CCCC1)[C@H]2CC(=O)OCC,.,.,?,i,.
COC(=O)[C@]12CCCCC=C1N(Cc1cccc3ccccc13)C(=O)[C@H](CC(=O)NCCCN1CCCC1=O)C2,.,.,i,i,.
Cn1cc(CN(CCCN2CCOCC2)C(=S)Nc2cccc(Cl)c2)c2ccccc21,16µM*,23µM*,i,i,-23%
CCc1cccc(NC(=O)COC(=O)/C=C/c2cccs2)c1,-1%,-2%,i,i,9%
Cc1ccc(/C=N/NC(=O)c2nnn(-c3nonc3N)c2CSc2ccccc2)s1,13µM*,21µM*,i,i,?
CC(C)N1CCSC1=S,-11%,3%,i,i,.
Cc1ccc(NC(=O)CSc2nc3ccccc3nc2N2CCCC2)cc1,19%,13%,?,18µM*,?
Cn1nc(C(C)(C)C)cc1C(=O)N1CCCC(c2cc(C(=O)NCc3ccccc3)no2)C1 (configuration not stated),.,.,?,i,.
O=C(CSc1n[nH]c(-c2ccccn2)n1)Nc1ccc(Cl)cc1,9.2µM*,20%,i,?,21µM*
O/N=C/c1ccc(OCc2ccccc2)c(Br)c1,?,26µM*,12µM*,?,?
COc1ccc(/C=C/c2nc3ccccc3n2C)cc1,1%,15%,4.1µM*,5.2µM*,?
COc1ccc(C(=O)CSc2nc(=O)n(Cc3cccnc3)c3c2CCC3)cc1,4%,5%,15µM*,i,.
O=C(CC(O)(CC(=O)OCc1ccccc1)C(=O)OCc1ccccc1)OCc1ccccc1,22%,18µM*,i,i,.
CCOc1ccc(OCC)c(NC(=O)CN(C)S(=O)(=O)c2ccc3nc(C)sc3c2)c1,-1%,21µM*,?,i,?
O=S(=O)(Cc1cc(Sc2ccc(Cl)cc2)nc(-c2ccccc2)n1)c1ccccc1,-3%,-4%,i,i,-1%
CCC(CC)C(=O)N(C)c1c(C)nc2c(OCc3ccccc3C)cccn12,.,.,i,i,.
